RORgamma inh = blocks mouse ROR gamma transcriptional activity; 310,000 compounds, 5.4% hits; Drosophila S2 Gal4-RORgamma UAS-luciferase reporter, 20 h; AID 2551; P51450; Potency, µM (top dose mostly 53.6 µM), usual class: inhibitors; note: nearly all actives have a fitted effect of over 60% in size
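Compounds are pin-transferred onto Drosophila Schneider cells expressing a copper-inducible Gal4–ROR gamma transactivation domain fusion. After 1 hr, copper sulfate is added to 700 uM final; luciferase is read 20 hr later.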
Gal4-VP16 FLuc = counter-screen for ROR gamma inhibitors: Gal4-VP16 reporter. Drosophila S2 Gal4-VP16 UAS-luciferase, luminescence, 20 h. Potency, µM (titrated, usually from 53.6 µM), most hits filed as inhibitors. 310,000 compounds, 3.5% hits. AID 2546;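 note: Gal4-VP16 expression switched on by copper sulfate through the metallothionein promoter; nearly all actives have a fitted effect of over 50% in size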
B2AR arrestin = recruits beta-arrestin to the human beta2-adrenergic receptor; AID 492947; P07550; beta-arrestin recruitment to beta2AR, cell-based reporter; 330,000 compounds, 0.02% hits; Potency, µM (highest dose often 46.1 µM), hits mostly activators; note: nearly all actives have a fitted effect of over 65% in size
ELG1 repair inh = ELG1-dependent DNA repair inhibition | HEK293T ELG1-luciferase reporter, luminescence, 16 h; DNA damage induced by 5-fluorouridine | Potency, µM (top dose mostly 46.1 µM), hits mostly inhibitors | 330,000 compounds, 2.3% hits; note: nearly all actives have a fitted effect of over 55% in size
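In this reporter screen, reduction of luminescence relative to DMSO vehicle indicated activity. Compounds and 5-fluorouridine were added together to 2,000 cells per well, incubated for 16 hr at 37 °C, then developed with ONE-Glo.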
TSHR antagonist = antagonists of human thyroid stimulating hormone receptor | activity change, negative = inhibition, % at 11.5 µM | AID 504810 | 330,000 compounds, 0.2% hits | TSHR-expressing cells, TSH-stimulated cAMP HTRF, 2 h; active compounds read low;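 active = activity change below a set negative limit, meaning inhibition stronger than a set level, cut at about -70% in these data; inconclusive = activity change between two set negative limits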
Target sequence (P16473 whole entry, looked up): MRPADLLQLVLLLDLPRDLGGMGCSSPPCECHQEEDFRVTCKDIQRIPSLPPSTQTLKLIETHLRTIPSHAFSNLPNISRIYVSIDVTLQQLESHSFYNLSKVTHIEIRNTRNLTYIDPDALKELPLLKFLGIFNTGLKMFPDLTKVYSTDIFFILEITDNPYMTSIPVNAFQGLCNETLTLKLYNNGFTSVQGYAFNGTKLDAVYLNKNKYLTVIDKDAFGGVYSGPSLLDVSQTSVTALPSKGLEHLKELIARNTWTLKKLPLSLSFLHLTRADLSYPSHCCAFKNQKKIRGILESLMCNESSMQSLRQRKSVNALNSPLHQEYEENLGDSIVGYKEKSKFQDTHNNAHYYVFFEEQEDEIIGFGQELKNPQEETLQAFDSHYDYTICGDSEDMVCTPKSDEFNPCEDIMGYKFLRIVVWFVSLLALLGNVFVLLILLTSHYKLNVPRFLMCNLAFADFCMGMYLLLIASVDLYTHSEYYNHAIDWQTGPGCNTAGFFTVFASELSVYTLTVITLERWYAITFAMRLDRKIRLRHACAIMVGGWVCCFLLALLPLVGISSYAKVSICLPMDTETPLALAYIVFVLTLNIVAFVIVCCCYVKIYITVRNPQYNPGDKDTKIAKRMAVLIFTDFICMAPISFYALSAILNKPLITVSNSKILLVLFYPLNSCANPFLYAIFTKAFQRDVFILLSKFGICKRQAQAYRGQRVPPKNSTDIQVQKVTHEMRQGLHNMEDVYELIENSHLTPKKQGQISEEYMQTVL
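Read-out is FRET at 665 nm (cryptate excitation 337 nm) from a cryptate-tagged anti-cAMP antibody, competed by cell cAMP against cAMP-d2. Compounds are tested on freshly harvested TSHR cells challenged with 4nM TSH (EC80) for 2 hours at 37 deg C.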
A number is an active result; ! = not confirmed by another sample. Shown are actives, neighbours in structure and some others; about 7.5% of the full set was active somewhere. Unless noted, calls come from the whole dose curve; as a rule, active = well fitted curve in the direction sought with a large enough effect; inconclusive = small, poorly fitted or top-dose-only effect, or another doubt; inactive = no such curve, though single readings can be large; an effect the other way counts as inactive or inconclusive.

Screening Cc1cccc(CN2CCCC(C(=O)c3ccc4c(c3)OCO4)C2)n1 (configuration not stated) returned RORgamma inh 3.16µM, Gal4-VP16 FLuc 12.6µM, B2AR arrestin inactive, ELG1 repair inh inactive and TSHR antagonist inactive.
Screening Cc1ccc(-c2cc(C(F)F)n3ncc(C(=O)N4CCC5(CC4)OCCO5)c3n2)cc1 returned RORgamma inh inactive, Gal4-VP16 FLuc inactive, B2AR arrestin inactive, ELG1 repair inh 18.4µM and TSHR antagonist inactive.
`COC12C(COC(N)=O)C3=C(C(=O)C(C)=C(N)C3=O)N1CC1C2N1C` (configuration not stated) gave RORgamma inh inactive, Gal4-VP16 FLuc inactive, B2AR arrestin inactive, ELG1 repair inh inconclusive and TSHR antagonist inactive.
COc1cccc(C(=O)C2CCCN(Cc3ccon3)C2)c1 (configuration not stated) was read as RORgamma inh inactive, Gal4-VP16 FLuc inactive, B2AR arrestin inactive, ELG1 repair inh inactive and TSHR antagonist inactive.
`CCCC1(CCC)C(=O)NC(=NCc2ccccc2)NC1=O` gave RORgamma inh inactive, Gal4-VP16 FLuc inactive, B2AR arrestin inactive, ELG1 repair inh inconclusive and TSHR antagonist inactive.
For CCOC(=O)C1=C(NC(=S)NC(=O)c2ccccc2)c2ccccc2CC12CCCC2 the results were RORgamma inh 3.16µM, Gal4-VP16 FLuc 4.47µM, B2AR arrestin inactive, ELG1 repair inh inconclusive and TSHR antagonist inactive.
For C=C(C)C#N the results were RORgamma inh inactive and Gal4-VP16 FLuc inactive.
`CC(C)CCCC1(C)C=Cc2c(O)c3c(c(CCC(C)C)c2O1)OC12C(CC4CC1C(C)(C)OC2(CCC(C)C(=O)O)C4O)C3=O` (configuration not stated) gave RORgamma inh inactive and Gal4-VP16 FLuc inactive.
`C[C@@H]1C[C@H]2OC(=O)C3(CO3)[C@H]2[C@H](O)[C@]2(C)C(=O)C3OC3[C@@H]12` (some centres not stated) gave RORgamma inh 10µM, Gal4-VP16 FLuc inconclusive, B2AR arrestin inactive, ELG1 repair inh inconclusive and TSHR antagonist inactive.
`CN(C)C1CSSSC1` gave RORgamma inh inconclusive and Gal4-VP16 FLuc inactive.
`S=C=NCc1ccccc1` gave RORgamma inh 5.6µM and Gal4-VP16 FLuc inconclusive.
c1ccc(C2(c3ccccc3)CC2C2=NCCN2)cc1 (configuration not stated) was read as RORgamma inh inactive, Gal4-VP16 FLuc inactive and TSHR antagonist inactive.
Screening NS(=O)(=O)c1cc(C(=O)OCC(=O)Nc2ccc3[nH]c(=O)[nH]c3c2)ccc1Cl returned B2AR arrestin inactive, ELG1 repair inh inconclusive and TSHR antagonist inactive.
Screening CC(=O)[O][Hg][c]1ccccc1 returned RORgamma inh 1.1µM and Gal4-VP16 FLuc inactive.
O=C(Nc1cccc(C(=O)Nc2cc(C(=O)Nc3ccc([S+](=O)([O-])[O-])c4cc([S+](=O)([O-])[O-])cc(SOOO)c34)ccc2F)c1)Nc1cccc(C(=O)Nc2cc(C(=O)Nc3ccc([S+](=O)([O-])[O-])c4cc([S+](=O)([O-])[O-])cc([S+](=O)([O-])[O-])c34)ccc2F)c1 was read as RORgamma inh inactive and Gal4-VP16 FLuc inactive.
`CCOc1ccc(N2C(=O)CC(=O)NC2=O)cc1` gave RORgamma inh inactive, Gal4-VP16 FLuc inactive, B2AR arrestin inactive, ELG1 repair inh inconclusive and TSHR antagonist inactive.
`COc1c(C)cc(C(=O)C2CCCN(Cc3cccc(C)n3)C2)cc1C` (configuration not stated) gave RORgamma inh 2.24µM, Gal4-VP16 FLuc 12.6µM, B2AR arrestin inactive, ELG1 repair inh inconclusive and TSHR antagonist inactive.
`CCCCCCCCCCCCCCCC[n+]1ccccc1` gave RORgamma inh inconclusive and Gal4-VP16 FLuc 16µM.
Cc1cccc(CN2CCCC(C(=O)c3cccc(OC(C)C)c3)C2)n1 (configuration not stated) was read as RORgamma inh 2.24µM, Gal4-VP16 FLuc 15.8µM, B2AR arrestin inactive, ELG1 repair inh inactive and TSHR antagonist inactive.
For C/C1=C\[C@@H](C)C/C=C/[C@H]2[C@@H]3O[C@]3(C)[C@@H](C)[C@H]3[C@H](Cc4c[nH]c5ccccc45)NC(=O)[C@]32C(=O)/C=C/C(=O)[C@@H]1O the results were RORgamma inh 5.6µM, Gal4-VP16 FLuc 11µM, B2AR arrestin inactive, ELG1 repair inh inconclusive and TSHR antagonist inactive.
Screening CC(=O)/C=C/c1ccccc1 returned RORgamma inh inactive, Gal4-VP16 FLuc inactive, B2AR arrestin inactive, ELG1 repair inh inconclusive and TSHR antagonist inactive.
Screening COCCCOc1ccnc(CS(=O)c2nc3ccccc3[nH]2)c1C (configuration not stated) returned RORgamma inh inactive, Gal4-VP16 FLuc inactive, B2AR arrestin inactive, ELG1 repair inh inconclusive and TSHR antagonist inactive.
CCCCCc1cc(O)c2c(c1)OC(C)(C)C1CC=C(C)CC21 (configuration not stated) was read as RORgamma inh inactive and Gal4-VP16 FLuc inconclusive.
C#CCO was read as RORgamma inh inactive and Gal4-VP16 FLuc inactive.
Screening CC(C)(C)[C@]1(O)C[C@@H]2OC(=O)CC23C(=O)O[C@@H]2OC(=O)[C@H](O)C231 (some centres not stated) returned RORgamma inh inactive and Gal4-VP16 FLuc inactive.
`COc1cc(N2C(=O)CC(=O)NC2=O)cc(OC)c1OC` gave RORgamma inh inactive, Gal4-VP16 FLuc inactive, B2AR arrestin inactive, ELG1 repair inh inactive and TSHR antagonist -129.7.
`CO[C@@H](COC(N)=O)C1=C(N2CC2)C(=O)C(C)=C(N2CC2)C1=O` gave RORgamma inh inconclusive and Gal4-VP16 FLuc 11.2µM.
For COc1ccc(C(=O)N/N=C/C23CC[C@@H](O)CC2(O)CC[C@@H]2[C@@H]3CCC3(C)C(C4=CC(=O)OC4)CCC23O)cc1 (some centres not stated) the results were RORgamma inh inactive, Gal4-VP16 FLuc inactive, B2AR arrestin inactive, ELG1 repair inh inconclusive and TSHR antagonist inactive.
For c1ccc2c(c1)CCCC2 the results were RORgamma inh inactive and Gal4-VP16 FLuc inactive.
Screening CC1CC(=O)O1 (configuration not stated) returned RORgamma inh inactive and Gal4-VP16 FLuc inactive.
`Cc1ccc(-n2c(C)nc3ccccc3c2=O)c(C)c1` gave RORgamma inh inactive, Gal4-VP16 FLuc inactive, B2AR arrestin inactive, ELG1 repair inh inactive and TSHR antagonist -72.4.
